Epigenetic reg: Quantitative High-Throughput Screen for Regulators of Epigenetic Control; murine LDR cells, GFP reporter derepression, 30 h; AID 1865, 2009; Potency, µM (series often up to 53.9 µM), inactives show at the top dose GFP activation, most hits filed as activators; 0.2% of 280,000 active; also: potency is read from the fitted curve at half-maximal effect; % of control where 0% means no effect; nearly all actives have a fitted effect of over 60% in size
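Murine LDR cells carrying a silenced, genomically integrated CMV-driven GFP reporter were exposed to compound for 30 hours at 37 C. After PBS washes, GFP-positive cells (20–120 um objects) were counted by laser-scanning microplate cytometry.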
Vif-APOBEC3G blk: qHTS for Inhibitors of Vif-A3G Interactions: qHTS | 0.076% of 410,000 active | Potency, µM (titrated, usually from 46.1 µM), for inactives: at the highest dose activity, negative = active, usual class: inhibitors | DNA dC->dU-editing enzyme APOBEC-3G (Homo sapiens), Q9HC16 | HeLa A3G-eYFP + Vif (tagged APOBEC3G with the HIV-1 protein that degrades it), YFP fluorescence, overnight; also: potency is read from the fitted curve at half-maximal effect; % is scaled to controls: 0 for no effect and ±100 for the full control effect; nearly all actives have a fitted effect of over 60% in size
Target sequence (Q9HC16 whole entry, looked up): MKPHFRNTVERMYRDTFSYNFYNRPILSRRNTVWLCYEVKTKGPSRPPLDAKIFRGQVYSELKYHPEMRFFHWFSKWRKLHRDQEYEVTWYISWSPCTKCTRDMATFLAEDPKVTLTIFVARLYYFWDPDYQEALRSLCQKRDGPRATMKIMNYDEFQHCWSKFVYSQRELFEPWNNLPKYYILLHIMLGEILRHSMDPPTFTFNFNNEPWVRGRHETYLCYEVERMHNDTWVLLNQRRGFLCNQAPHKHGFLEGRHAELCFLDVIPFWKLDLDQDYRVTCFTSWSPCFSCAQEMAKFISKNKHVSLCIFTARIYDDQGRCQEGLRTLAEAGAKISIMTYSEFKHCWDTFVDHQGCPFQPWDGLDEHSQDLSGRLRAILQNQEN
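Read-out is eYFP fluorescence (Ex 488/Em 500-530) from Vif-expressing HeLa A3G-eYFP cells; more signal means A3G escaped Vif-mediated degradation. Cells plated overnight, compound pinned in, incubated overnight at 37 deg C.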
LDHA inh: qHTS assay for inhibitors of human lactate dehydrogenase. L-lactate dehydrogenase A chain (Homo sapiens), P00338. purified LDHA, NADH/diaphorase-resazurin fluorescence; active compounds read low. activity change, % (values are at about 110 or 230 µM). 0.15% of 480,000 active. AID 1347041, 2019; in the data active = activity change below about -30%; inconclusive = mostly about -25% to -30%;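 also: plate controls were DMSO wells for no effect and wells without enzyme for full effect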
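Human LDH5 at 2 nM final in Tris HCl pH 7.4 with 0.06 mM NADH and 0.2 mM pyruvate, reacted 5 minutes at room temperature. Remaining NADH coupled via diaphorase/resazurin; resorufin fluorescence read at 0 and 20 minutes, normalized to enzyme-free and DMSO wells.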
Vif-A3F inh: qHTS for Inhibitors of Vif-A3F Interactions: qHTS | Potency, µM (highest dose often 46.1 µM), inactives show top-dose activity, negative = active | 0.2% of 390,000 active | AID 602313, 2012 | HeLa A3F-eYFP + Vif (tagged APOBEC3F with the HIV-1 protein that degrades it), YFP fluorescence increase; also: potency is read from the fitted curve at half-maximal effect; % of control where 0% means no effect; nearly all actives have a fitted effect of over 65% in size
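HeLa cells stably expressing A3F-eYFP plus Vif, plated and incubated overnight at 37 deg C, then exposed to compounds overnight at 37 deg C. Blocked degradation read as raised yellow fluorescence (Ex 488/Em 500-530).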
Anesthetic bind: qHTS Assay for Identification of Novel General Anesthetics; apoferritin/1-aminoanthracene competitive binding, fluorescence; Ferritin light chain (Equus caballus), P02791; Potency, µM (highest dose often 77.5 µM), for inactives: at the top dose activity change, negative = displacement, actives largely listed as inhibitors; 0.074% of 350,000 active; also: potency is read from the fitted curve at half-maximal effect; % is scaled to controls: 0 for no effect and ±100 for the full control effect; nearly all actives have a fitted effect of over 20% in size
Target sequence (P02791 2-175 limits assumed): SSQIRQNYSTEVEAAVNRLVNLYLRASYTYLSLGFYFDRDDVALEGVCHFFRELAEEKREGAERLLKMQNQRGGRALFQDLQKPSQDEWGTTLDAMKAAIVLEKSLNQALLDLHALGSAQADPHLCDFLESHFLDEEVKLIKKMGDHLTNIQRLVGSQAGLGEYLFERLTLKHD
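Probe: 1-aminoanthracene (50% saturated, PBS). Protein: horse-spleen apoferritin, 10 uM. Incubation: 10 min, room temperature. Detection: 380 nm excitation, 535 nm emission. Analysis: normalized response, four-parameter Hill.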
An asterisk follows results filed as active; i = inactive; ? = inconclusive; / = no result given. An excerpt weighted towards active compounds, which were near 0.49% of everything screened. Unless noted, calls follow the shape of the dose curve; as a rule, active = well fitted curve in the direction sought with a large enough effect; inconclusive = small, poorly fitted or top-dose-only effect, or another doubt; inactive = no such curve, though single readings can be large; an effect the other way counts as inactive or inconclusive.

SMILES	Epigenetic reg	Vif-APOBEC3G blk	LDHA inh	Vif-A3F inh	Anesthetic bind
Cc1ccc(NC(=O)CN2CCN(Cc3ccccc3)CC2)cc1	/	-4%	-3	13%	-10%
O=C(NCc1ccccc1Cl)c1ccc2nc([C@H]3C[C@H](O)[C@@H](CO)O3)[nH]c2c1	/	-2%	-4	/	/
O=C(Nc1cccc(C(=O)Nc2ccc(S(=O)(=O)O)c3cc(S(=O)(=O)O)cc(S(=O)(=O)O)c23)c1)Nc1cccc(C(=O)Nc2ccc(S(=O)(=O)O)c3cc(S(=O)(=O)O)cc(S(=O)(=O)O)c23)c1	0%	3%	-112*	/	-12%
CCOC(=O)c1c(-c2ccc(OC)cc2)csc1/N=C/C1C(=O)CCCC1=O	?	?	15	25µM*	?
Cc1ccccc1C(=O)N1CCC(C(=O)N(CC(C)C)c2c(N)n(CC(C)C)c(=O)[nH]c2=O)CC1	/	1%	1	-12%	/
CCOc1ccccc1CNC(=O)CN1C(=O)c2cccnc2Oc2ccc(Cl)cc21	-1%	-3%	-12	1%	?
CCN(CC(=O)NCc1ccc(F)cc1)C(=O)/C=C/c1ccc(OC)cc1	/	-8%	-2	2%	-5%
OCCN(Cc1ccccc1)C(=S)NC1CCCCC1	-2%	2%	-5	1%	-9%
Cc1ccc(-c2nc(-c3cc4cccc(OCc5ccc(F)cc5)c4oc3=O)no2)cc1	?	?	-1	?	4%
CCOC(=O)c1c(/N=C/N(C)C)sc(/C=N/Nc2ccccc2)c1-c1ccc(Cl)cc1	11µM*	-20%	-4	-4%	-18%
CC(C)OCc1cc(CN2CCN(c3ccccc3)CC2)c(O)c2ncccc12	2µM*	-1%	5	-27%	-19%
O=C(Nc1cccc(Cl)c1)N1CCCC1	2%	0%	-4	-2%	-12%
CCCCCCC[n+]1ccc(/C=C/c2c[nH]c3ccccc23)cc1	/	8%	/	/	/
C[C@H]1CN([C@@H](C)CO)C(=O)CCCn2nncc2CO[C@@H]1CN(C)Cc1cccc(C(F)(F)F)c1	/	2%	-12	7%	/
CC(C[N+](C)(C)C)OC(=O)C1(c2ccccc2)CCCC1 (configuration not stated)	8%	0%	-31*	0%	3%
Cc1occc1-c1nnc(-c2cc([N+](=O)[O-])cc([N+](=O)[O-])c2)o1	3%	-10%	-1	-32%	22µM*
CCCSc1nc(C)cc(C)c1S(C)(=O)=O	-1%	-1%	0	2%	-8%
CC1CCc2noc(NC(=O)c3cc(=O)c4cc(Br)ccc4o3)c2C1 (configuration not stated)	/	/	-39*	/	/
COc1ccc(CN2CCCCC2C)cc1C (configuration not stated)	-5%	2%	-4	-6%	-7%
COc1ccc2oc(=O)c(-c3nnc(NCc4ccco4)s3)cc2c1	17%	-31%	-10	?	132%
COc1ccccc1NC(=O)CN1CCCCC1	0%	0%	-8	7%	-11%
O=C1CC(=O)N(Cc2ccco2)C(=S)N1	1%	0%	-36*	-4%	-4%
CCCCC(C(=O)N/N=C/c1ccccn1)C(=O)N/N=C/c1ccccn1	3%	1%	0	0%	5%
CC(=O)Nc1sc(N/N=C\c2ccc(O)cc2)nc1-c1cccs1	3%	1%	-3	-1%	5%
COc1cnc(-c2ccccn2)nc1Oc1ccccc1Cl	2%	2%	-1	2%	2%
SMILES	Epigenetic reg	Vif-APOBEC3G blk	LDHA inh	Vif-A3F inh	Anesthetic bind
CCOc1ccc(S(=O)(=O)N(CC(=O)Nc2cccc(C)c2)c2ccccc2)cc1	/	/	-34*	/	/
COc1ccc(C(CNS(=O)(=O)c2ccccc2)N2CCN(C)CC2)cc1 (configuration not stated)	/	-6%	-4	-7%	/
CCOC(=O)COn1c(=O)c(-c2ccc(Br)cc2)[n+]([O-])c2ccccc21	/	0%	7	1.8µM*	3%
CCCCCCCCCCCCS(=O)CC(Cl)CCl (configuration not stated)	/	/	-7	/	/
CCN1C(=S)SC(=O)C1=C1C=C(C)N(Cc2ccco2)C(C)=C1	-1%	11µM*	4	?	?
COc1ccc(NC(=S)Nc2ncccc2C)c(OC)c1	-2%	11µM*	-1	1%	-17%
CN(C)C(=O)CCS(=O)(=O)Cc1coc(-c2ccc(F)cc2)n1	/	/	-34*	/	/
COc1cc(Br)c(/C=C(\C#N)c2nc3ccccc3[nH]2)cc1OC	6%	-23%	-12	25µM*	?
O=c1oc2c3c4c(cc2c(C(F)(F)F)c1CCN1CCOCC1)CCCN4CCC3	?	?	-15	7.9µM*	1%
COC(=O)C1=CN(c2ccc(Cl)cc2)C=C(C(=O)OC)C1c1ccc([N+](=O)[O-])cc1	/	-1%	-2	1%	-8%
COc1ccc(-c2cc(C(F)(F)F)c3c(N)c(C(=O)NCCSC)sc3n2)cc1	/	?	-6	?	-9%
CCCC(=O)NC(c1ccc(OC)cc1)c1ccc2cccnc2c1O (configuration not stated)	3.5µM*	-15%	7	11µM*	-18%
COc1ccc(/C=C2\SC(=Nc3ccccc3)NC2=O)cc1	/	/	/	/	-10%
COc1ccc(S(=O)(=O)c2cn(CC(=O)Nc3ccccc3)c3ccc(Cl)cc3c2=O)cc1	?	4%	1	5%	-13%
COc1ccc2c(Cl)c(C(=O)N/N=C3\CCCC(=O)C3)sc2c1	11µM*	2.8µM*	6	?	3%
CCOC(=O)c1ccc(N=Nc2c(C)c(C#N)c(O)[nH]c2=O)cc1	6%	-11%	8	10µM*	-2%
C[N+](C)(C)CC(C[N+](C)(C)C)OCc1ccccc1	/	/	-12	/	/
COc1ccccc1N1CCN(C2CCN(C(=O)c3cccc(F)c3)CC2)CC1	1%	0%	-32*	-14%	-2%
CCOC(=O)CC1C(=O)NCCN1c1nc2c(C)cccn2c(=O)c1/C=C1\SC(=S)N(CC(C)C)C1=O (configuration not stated)	7.9µM*	/	/	/	-5%
CCOC(=O)CN(C(=O)c1ccccc1)c1ccccc1C	-1%	1%	-7	8%	4%
COc1ccc(-c2cc(C(F)(F)F)c(C#N)c(SCC(=O)Nc3ccccc3C#N)n2)cc1	7.9µM*	-21%	-11	/	57%
Brc1ccccc1C1CC(c2ccccc2)=Nc2ccccc2N1 (configuration not stated)	-2%	-9%	3	?	?
Oc1ccc(/C=N\Nc2nncc(-c3ccccc3)n2)cc1	3%	11µM*	-10	-14%	4%
CCCCNc1nc(C)nc2c1nc(C)n2CCC	-1%	/	/	/	1%

Screening results: PubChem, National Center for Advancing Translational Sciences (NCATS)
